Relative cell viability data for 13 compounds are collected here from the supplement of paper PMC9588786.

± gives the standard deviation of the averaged measurements.
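Further: viability read as CCK-8 absorbance at 450 nm in cells co-exposed to the GPX4 inhibitor RSL3, relative to a 0.01% DMSO vehicle control.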

For the test, the system named is HT-1080. The test is described as follows: relative cell viability with RSL3 co-treatment (fraction of control); higher = stronger protection from RSL3-induced ferroptosis (higher viability). Conditions: 10 µM.
As for `CC[C@H](CO)Nc1nc(NCc2ccccc2)c2ncn(C(C)C)c2n1` [Roscovitine (Seliciclib,CYC202)], the relative cell viability was found to be 0.793 ± 0.12. The same measure for `CC(C)Nc1cc(-c2c[nH]c(C(=O)N[C@H](CO)c3cccc(Cl)c3)c2)c(Cl)cn1`: 0.753 ± 0.076; for `C[S+]([O-])c1ccc(-c2nc(-c3ccc(F)cc3)c(-c3ccncc3)[nH]2)cc1` (stereo not drawn): 0.603 ± 0.032. Take `COc1ccc(C(=O)Nc2sc3c(c2C(N)=O)CCCC3)cc1OC`: the relative cell viability turned out to be 0.66 ± 0.087. Consider `C[C@@]1(C(=O)Nc2ccc(F)nc2)CCCN1c1nc(Nc2cc(C3CC3)n[nH]2)c2cccn2n1`, for which the relative cell viability turned out to be 0.483 ± 0.05. On to `CN1CCN(C2CCN(C(=O)Nc3cc(Oc4ccc(NC(=O)C5(C(=O)Nc6ccc(F)cc6)CC5)c(F)c4)ccn3)CC2)CC1` [Golvatinib (E7050)], for which the relative cell viability is 0.717 ± 0.065. Consider `COc1cc(N2CCC(N(C)C)CC2)ccc1Nc1ncc(Cl)c(Nc2ccccc2P(C)(C)=O)n1`, for which the relative cell viability worked out at 0.36 ± 0.082.

For the compound `O=C(NOC[C@H](O)CO)c1ccc(F)c(F)c1Nc1ccc(I)cc1F`, the relative cell viability was found to be 0.897 ± 0.032. As to `CC[C@@H]1C(=O)N(C)c2cnc(Nc3ccc(C(=O)NC4CCN(C)CC4)cc3OC)nc2N1C1CCCC1`, the relative cell viability was found to be 0.553 ± 0.031. For `COc1ccc(-c2ccc3ncc4c(c3c2)n(-c2ccc(N3CCNCC3)c(C(F)(F)F)c2)c(=O)n4C)cn1`, the relative cell viability amounted to 0.29 ± 0.087. Turning to `NC1(c2ccc(-c3nc4ccn5c(=O)[nH]nc5c4cc3-c3ccccc3)cc2)CCC1`, the relative cell viability stood at 0.467 ± 0.1. For `CC(C)n1nc(-c2cc3cc(O)ccc3[nH]2)c2c(N)ncnc21` [Torkinib (PP242)], the relative cell viability stood at 0.833 ± 0.12. Consider `Cc1ccc(NC(=O)c2ccc(CN3CCN(C)CC3)cc2)cc1Nc1nc(-c2cccnc2)cs1` [Masitinib (AB1010)], for which the relative cell viability was determined as 0.67 ± 0.12.
